This note sets out measurements from PubChem BioAssay AID602192 (The Scripps Research Institute Molecular Screening Center, 2012).

Molecules are shown by their SMILES. Among all 2,400 compounds or so, about 750 (31%) were called active. Not all results are given here. A number with no mark means an inactive call.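 Rule for the calls: active = mean activation across replicates above the hit cutoff set in the earlier primary screen (cut at about 8% in these data); inactive = the rest.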

Sequence of Melanocortin receptor 4 (Homo sapiens) (P32245 whole entry, looked up): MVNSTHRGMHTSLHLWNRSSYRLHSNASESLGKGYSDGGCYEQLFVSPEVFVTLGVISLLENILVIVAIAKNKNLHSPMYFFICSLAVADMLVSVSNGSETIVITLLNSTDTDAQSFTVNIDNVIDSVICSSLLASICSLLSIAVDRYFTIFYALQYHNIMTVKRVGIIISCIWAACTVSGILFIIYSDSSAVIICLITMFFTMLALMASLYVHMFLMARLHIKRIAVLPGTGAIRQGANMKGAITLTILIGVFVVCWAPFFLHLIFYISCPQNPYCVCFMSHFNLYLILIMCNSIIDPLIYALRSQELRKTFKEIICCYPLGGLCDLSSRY

This assay addresses Melanocortin receptor 4 (Homo sapiens) (UniProt P32245). The assay can be described thus: activators of MC4R arrestin recruitment – cell-based, luminescence, U2OS, confirmation (AID 602192). Conditions: U2OS MC4R beta-arrestin recruitment, at 8.9 µM, stronger effect = higher value, scaled DMSO 0%, Melanotan II 100%. (In general: Arrestin recruitment assays detect the binding of arrestin to an activated receptor.)
As to `CC(=O)Nc1ccc(-c2csc(NC(=O)Nc3ccccc3)n2)cc1`, the activation was 26.9% (active).

For `COc1cccc(NC(=S)NC(=O)c2c(Cl)c(C)nn2C)c1`, the activation is 0.75%.

With `CCOC(=O)c1c(-c2ccccc2)oc2cc(Br)c(O)c(C=O)c12`, the activation is 12.2% (active).

Regarding `CCN1C[C@@H]2[C@@H]3C(=O)N(Cc4ccccc4)C(=O)[C@@H]3[C@](Cc3ccccc3)(C(=O)OC)N2C1=NC1CCCCC1`, the activation is 17% (active).

`Cc1cc(C)cc(C(=O)OCC(=O)NCCNC(=O)COC(=O)c2cc(C)cc(C)c2)c1`: the activation was 0.95%.

In the case of `COc1cccc(-c2cnc3c(NC(C)=O)cc(-c4cc(F)ccc4OC)cn23)c1`, the activation is 27.2% (active).

In the case of `CCN(CC)C(=O)Oc1ccc(Br)cc1C(=O)Nc1ccc(F)c(Cl)c1`, the activation is -3.02%.

For the compound `O=C(NC1CCCCCC1)c1cccnc1Sc1ccc(Cl)cc1`, the activation is 0.48%.

With `COc1ccc2nc(NC(=O)c3ccc(Br)s3)sc2c1`, the activation is 5.97%.

Turning to `O=C(CCCN1C(=O)/C(=C\c2ccco2)SC1=S)Nc1cccc2ccccc12`, the activation is -0.83%.

`O=C(Cn1cnc2c(nnn2-c2ccccc2)c1=O)N1CCC(Cc2ccccc2)CC1`: the activation is 5%.

For the compound `Brc1ccc(-c2csc(N/N=C/c3cccnc3)n2)cc1`, the activation is -2.16%.

As for `CC(=O)Nc1cc(-c2ccccc2N(C)C)cn2c(-c3ccc(F)c(Cl)c3)cnc12`, the activation is 26% (active).

As for `O=C(c1cc(-c2cccc(O)c2)on1)N1CCc2ccccc2C1`, the activation was -1.12%.

For the compound `O=C(NCCc1c[nH]c2ccc(Cl)cc12)c1ccc([N+](=O)[O-])cc1`, the activation is 3.47%.

For the compound `Cc1ccccc1NC(=O)c1ccc(COc2ccc3c(C)cc(=O)oc3c2)cc1`, the activation is 28.2% (active).

Take `Fc1ccccc1/C=N/Nc1cc(N2CCCCC2)ncn1`: the activation was -2.37%.

For `Cc1csc(NC(=O)c2ccc(-c3ccc(Cl)cc3Cl)o2)n1`, the activation is 9.09% (active).

With `N#CCC(=O)N/N=C/c1cn(Cc2ccc3ccccc3c2)c2ccccc12`, the activation was 2.4%.

For `CCc1ccc(Nc2ncc3c(n2)CC(c2ccco2)CC3=O)cc1` (stereo not drawn), the activation was 0.77%.

Take `COc1ccc(Cc2nnc(NC(=O)c3ccc(OC)cc3OC)s2)cc1`: the activation is -0.87%.

Take `COc1ccc(C(N)c2csc(NC(=O)Nc3cccc(C(F)(F)F)c3)n2)cc1` (stereo not drawn): the activation is 11.5% (active).

Take `CCc1ccc2c(c1)cc(CN(C(=S)Nc1ccccc1Cl)C1CC1)c1nnnn12`: the activation is 0.41%.

For the compound `COCCN(CCOC)S(=O)(=O)c1ccc(C(=O)Nc2nc3c(s2)CCc2ccccc2-3)cc1`, the activation was 0.54%.

For the compound `Cc1nn2cc(-c3ccc(Cl)cc3)cnc2c1Br`, the activation is -1.24%.

Regarding `CCCCCCCCCCOC(=O)Cn1c(COc2cccc(OC)c2)[n+](C)c2ccccc21`, the activation was 21.6% (active).

Regarding `O=C(CCCn1c(SCC(=O)c2ccc(F)cc2)nc2ccccc2c1=O)NCc1ccco1`, the activation was 4.27%.

With `Cn1c(=S)sc2ccc3ccccc3c21`, the activation is 2.83%.

Regarding `COC(=O)c1sccc1NC(=O)c1cc(OC)c(OC)c(OC)c1`, the activation was 3.33%.

In the case of `COc1ccc(Nc2ncnc3sc(-c4ccccc4)cc23)c(OC)c1`, the activation was 5.2%.

With `CCCCN1CC(C)(C)[C@H](CC(=O)Nc2ccc(Br)cc2)C1=O`, the activation is 1.84%.

`COc1cccc2sc(N(CCCN(C)C)C(=O)C(c3ccccc3)c3ccccc3)nc12`: the activation is 19.5% (active).

For `CCCOc1ccc(C(=O)C(CCC(CNCC)C(=O)c2ccc(OCCC)cc2)CNCC)cc1` (stereo not drawn), the activation is 47% (active).

Turning to `CCC(=O)c1cc2c(cc1NC(=O)c1cccs1)OCCO2`, the activation is 6.01%.

For the compound `CSc1ccc(/C=N\NC(=O)COc2ccc(Cl)cc2Br)cc1`, the activation is 4.69%.

For the compound `CCOC(=O)c1c(-c2ccc(C)cc2C)csc1NC(=O)CSc1nnnn1C`, the activation is -1.45%.

Turning to `CC(=O)c1cccc(-c2cnc3c(NC=O)cc(-c4ccc(N(C)C)cc4)cn23)c1`, the activation is 17.7% (active).

`Cc1ccsc1/C=N/Nc1ccc(Cl)nn1`: the activation is 2.12%.

`CC(C)Oc1c(Br)cc(Br)cc1/C=N/NC(N)=S`: the activation is 13.3% (active).

Consider `O=C(CSc1ccccc1)Nc1nnc(/C=C/c2ccccc2)s1`, for which the activation is 32.6% (active).

Take `CC(=O)Nc1ccc(NC(=O)c2sc3nc4c(c(-c5ccc(C)cc5)c3c2N)CCC4)cc1`: the activation is 5.71%.

Take `O=C(NC(c1ccc(-c2ccccc2)cc1)c1cnccn1)C1CCN(CCOc2ccc(Cl)cc2Cl)CC1` (stereo not drawn): the activation was 7.32%.

Regarding `Cc1ccc(-n2cc3ccc([N+](=O)[O-])cc3n2)cc1`, the activation was 5.74%.

Consider `CCN(CC)S(=O)(=O)c1ccc(C)c(NC(=O)COc2ccc(Br)cc2Cl)c1`, for which the activation was 12.9% (active).

For `Oc1ccccc1N1CCN(c2ncnc3sc(-c4ccccc4)cc23)CC1`, the activation is 3.16%.

For the compound `COc1ccc(S(=O)(=O)N2CCC(C(=O)OCC(=O)c3ccccc3)CC2)cc1[N+](=O)[O-]`, the activation was 5.6%.

For the compound `Cc1ccc(Sc2ccc(NC(=O)c3ccc(F)cc3)cc2C#N)cc1`, the activation is 2.18%.

Regarding `COc1ccc(CC(N)c2csc(NC(=O)NC(c3ccccc3)c3ccccc3)n2)cc1` (stereo not drawn), the activation was 17.4% (active).

Turning to `O=C(OC12CC3CC(CC(C3)C1)C2)c1ccc(NCc2cc(O)ccc2O)cc1`, the activation is 5.55%.

Take `COc1cc(/C=C(\C#N)C(=O)Nc2ccc3ccccc3c2)c([N+](=O)[O-])cc1OC`: the activation is 5.51%.

Take `Cc1cc(OCc2cc(C(=O)NCc3cc(C(C)C)no3)no2)cc(C)c1Cl`: the activation was -1.7%.

`Cc1ccc(NC(=O)Nc2ccccc2)c(Br)c1`: the activation was 3.05%.

Turning to `COC(=O)c1nc2n(n1)C(c1ccc([N+](=O)[O-])cc1)C(C(=O)Nc1ccc(Cl)cc1)=C(C)N2` (stereo not drawn), the activation was -3.03%.

For the compound `CCN1CCC2(CC1)N=C(c1ccc(F)cc1)C(=S)N2C(=O)c1ccc(C)cc1`, the activation is 6.69%.

On to `COc1ccccc1-c1cc(NC(C)=O)c2ncc(-c3ccc(F)cc3)n2c1`, for which the activation is 15.2% (active).

On to `CC(=O)Nc1cc(-c2ccccc2F)cn2c(-c3cccc(C(F)(F)F)c3)cnc12`, for which the activation is 19% (active).

Consider `Cc1cccc(NC(=O)Nc2cccc(Oc3c(F)c(F)c(F)c(F)c3F)c2)c1`, for which the activation is -1.61%.

`Cc1ccc(S(=O)(=O)NCCC(=O)Nc2ccc(C)c(Cl)c2)cc1C`: the activation was 3.25%.

As to `S=C(NCCCc1cnc[nH]1)NCCCN(Cc1ccc(Cl)c(Cl)c1)c1ccc(Br)cn1`, the activation was 12.9% (active).

`CN(C)C(=O)c1cccc(-c2cnc3c(NC=O)cc(-c4ccc(F)cc4)cn23)c1`: the activation is 9.94% (active).

On to `CN(C)CCNC(=O)c1cccc(-c2cnc3c(NC=O)cc(-c4cccc(C(F)(F)F)c4)cn23)c1`, for which the activation was 20.8% (active).

With `Cc1ccc(Nc2nnc(SCC(=O)c3cc4ccccc4o3)s2)cc1C`, the activation was 1.84%.

For the compound `CCCCCCCCCCOC(=O)Cn1c(COc2ccc(C)cc2)[n+](C)c2ccccc21`, the activation is 29.9% (active).

On to `Cc1ccc(CCC(=O)Nc2ncc(Cc3cc(Cl)ccc3Cl)s2)o1`, for which the activation was 15.2% (active).

Turning to `COc1ccc(-c2cc(NC=O)c3ncc(-c4ccccc4)n3c2)cc1OC`, the activation is 17.6% (active).

In the case of `CSc1ccc(S(=O)(=O)NCc2ccc(Cl)cc2)cc1`, the activation was 1.19%.

Regarding `N#CC(=C1SC=CS1)c1nc(-c2ccccc2)cs1`, the activation is -2.79%.

On to `O=C(COC(=O)c1cccc(Br)c1)Nc1cccc2c1C(=O)c1ccccc1C2=O`, for which the activation is 8.85% (active).

Consider `COc1c(Cl)cc(C(=O)Nc2ccc(Cl)cn2)cc1Cl`, for which the activation was 2.15%.

For `Cc1ccc(-c2csc(NC(=O)Cn3[nH]c(=O)c4ccccc4c3=O)n2)cc1`, the activation is 2.98%.

On to `COc1cccc(CNCCc2c[nH]c3ccccc23)c1OCc1ccccc1F`, for which the activation is 32% (active).

For the compound `Cc1ccc(-c2csc(SCC(=O)Nc3cc(C)on3)n2)cc1`, the activation was 3.04%.

In the case of `Cc1ccc(-n2nc(C)c(/C=N/NC(=O)c3cccs3)c2Cl)cc1`, the activation was 12% (active).

Take `COc1ccc(C)c(Cn2c(-c3nonc3N)nc3ccccc32)c1`: the activation was -0.25%.

Take `CC(C)c1ccc2c(c1)c(SC(C)(C)C)c(CC(C)(C)C(=O)O)n2Cc1ccc(Cl)cc1`: the activation was 6.79%.

For `CCCCNc1c(-c2cccc(Sc3ccc(OC)cc3)c2)nc2ccccn12`, the activation was 5.36%.

Regarding `CC(=O)c1sc(NC(=O)CCCOc2ccccc2C)nc1C`, the activation is 5.8%.

`COC(=O)c1c(C)[nH]c(C(=O)/C=C/c2ccc(Cl)cc2)c1C`: the activation is 2.58%.

`COc1ccc(C(=O)c2oc3ccc(Br)cc3c2NC(C)=O)cc1`: the activation was 1.93%.

`Cc1c(-c2ccccc2)n[nH]c1C(=O)N=Nc1c(O)[nH]c2ccccc12`: the activation was 3.31%.

Consider `O=C(N/N=C/c1ccc(OC(=O)c2ccccc2Cl)cc1)c1ccc(O)cc1`, for which the activation was 10.9% (active).

Consider `C=CCn1c(SCC(=O)c2ccc(Br)cc2)nnc1C(C)NC(=O)Cc1ccc(OC)cc1` (stereo not drawn), for which the activation was 3.84%.

Turning to `O=C(CCCN1C(=O)/C(=C/c2cccs2)SC1=S)Nc1ccc(O)cc1`, the activation was 11.8% (active).

Take `O=C(/C=C/c1c(Cl)cccc1Cl)NCc1ccccc1`: the activation is -0.28%.

Turning to `O=C(Nc1nc(-c2ccc(-c3ccccc3)cc2)cs1)c1cnccn1`, the activation is 10.5% (active).

Take `COc1cc(NC(=O)c2cncc(-c3ccc(C#N)cc3)c2)cc(C(=O)Nc2cccc(C(F)(F)F)c2)c1`: the activation was 2.95%.

On to `COc1ccc(OCC(=O)Nc2ccc(N3CCC(C)CC3)cc2)cc1`, for which the activation is 2.6%.

Take `O=C(Nc1sc2c(c1-c1nc3ccccc3[nH]1)CCCC2)C1CC1`: the activation is 6.22%.
